Results reported in PMC4336329 (PLoS ONE, 2015).
Hit rate of the full screen: of about 310,000 compounds, about 14,000 (4.5%) showed an effect of 50% or more. The effect is printed as a negative number. The sample as a whole holds a higher share of strong results than the screen did.

target: human ether-à-go-go-related gene (hERG) potassium channel (human, UniProt Q12809); assay: primary screen, population patch clamp on CHO cells stably expressing hERG; higher = less effect of the substance
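Also: peak tail current of the secondary pulse compared with the same well before compound.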

Sequence of human ether-à-go-go-related gene (hERG) potassium channel (Q12809 whole entry, looked up): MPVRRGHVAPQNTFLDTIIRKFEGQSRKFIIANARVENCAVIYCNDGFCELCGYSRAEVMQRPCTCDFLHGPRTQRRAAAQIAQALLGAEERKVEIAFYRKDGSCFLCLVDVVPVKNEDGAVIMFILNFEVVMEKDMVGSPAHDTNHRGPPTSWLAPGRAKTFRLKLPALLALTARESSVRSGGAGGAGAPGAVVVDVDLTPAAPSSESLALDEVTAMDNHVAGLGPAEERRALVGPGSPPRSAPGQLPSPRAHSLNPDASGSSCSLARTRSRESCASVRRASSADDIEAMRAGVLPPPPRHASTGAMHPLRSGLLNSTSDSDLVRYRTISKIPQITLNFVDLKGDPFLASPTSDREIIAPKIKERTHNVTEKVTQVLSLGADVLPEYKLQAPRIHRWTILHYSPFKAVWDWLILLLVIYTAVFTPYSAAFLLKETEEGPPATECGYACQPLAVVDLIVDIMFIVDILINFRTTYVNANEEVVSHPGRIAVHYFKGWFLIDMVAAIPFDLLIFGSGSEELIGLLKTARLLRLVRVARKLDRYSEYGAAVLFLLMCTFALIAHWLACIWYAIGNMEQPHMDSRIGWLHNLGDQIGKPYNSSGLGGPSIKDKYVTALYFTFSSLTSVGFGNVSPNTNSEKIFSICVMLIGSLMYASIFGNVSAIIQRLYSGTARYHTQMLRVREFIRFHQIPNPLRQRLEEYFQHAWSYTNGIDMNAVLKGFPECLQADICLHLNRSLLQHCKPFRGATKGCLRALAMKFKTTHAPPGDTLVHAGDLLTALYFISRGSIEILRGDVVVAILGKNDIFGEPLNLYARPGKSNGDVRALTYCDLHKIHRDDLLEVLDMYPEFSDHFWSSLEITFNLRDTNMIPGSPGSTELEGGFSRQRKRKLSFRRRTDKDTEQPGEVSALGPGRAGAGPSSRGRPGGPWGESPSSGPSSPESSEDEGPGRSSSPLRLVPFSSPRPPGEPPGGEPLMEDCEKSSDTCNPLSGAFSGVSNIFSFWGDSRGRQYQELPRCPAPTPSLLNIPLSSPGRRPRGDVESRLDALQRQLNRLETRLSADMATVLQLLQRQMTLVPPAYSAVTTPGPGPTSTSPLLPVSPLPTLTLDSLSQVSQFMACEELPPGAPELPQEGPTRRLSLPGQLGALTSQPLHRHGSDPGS

SMILES | hERG current change (%, negative = inhibition) at 10uM [%]
O=C(c1cc(COc2cccc(C(F)(F)F)c2)on1)N1CCC(c2ccccc2)CC1 | 6.79
CN(C(=O)CSc1nnc(-c2ccco2)o1)C1CCCCC1 | -7.54
COc1cc(OC)c2c(C)cc(=O)oc2c1C(CCN1CCOCC1)c1ccc2c(c1)OCO2 (centres unmarked) | -68.4
CCc1c(C)nc2ncnn2c1Nc1ccccc1C | -34.1
Cc1ccc(S(=O)(=O)N(C)c2ccc(C(=O)NCC3CCCO3)cc2)cc1 (centres unmarked) | -16.7
COc1ccccc1C(=O)NC(=O)CSc1nc(C)cs1 | 12
Cc1cccc(-n2c3nc(=O)[nH]c(=O)c-3cc3cc([N+](=O)[O-])ccc32)c1 | -35.1
Cc1cccc(N2CC(C(=O)Nc3nnc(SCC(=O)Nc4cc(C)on4)s3)CC2=O)c1 (centres unmarked) | 23
CC(C)N(C(=O)COC(=O)c1ccccc1C(=O)N1CCN(c2ccc(F)cc2)CC1)C(C)C | -55.9
CC(Sc1ccccc1)C(=O)N(CCC#N)Cc1cccnc1 (centres unmarked) | 6.64
CCOC(=O)C1(CC2CC2)CCN(Cc2cnc(N(C)C)s2)CC1 | -22.1
O=C(NNC(=O)c1cccc(O)c1)Nc1ccc([N+](=O)[O-])cc1 | 16.3
COc1ccc([N+](=O)[O-])cc1NCc1ccccc1.O=C(O)C(=O)O | 2.96
Cc1ccc(C)n1-c1cccc(S(=O)(=O)N2CCOCC2)c1 | 7.55
Cc1c(C(=O)N2CCN(c3ccc(F)cc3)CC2)sc2ncnc(N3CCN(c4ccccn4)CC3)c12 | -65.1
Cc1c(C(=O)N2CCC3(CC2)OCCO3)sc2ncnc(N3CCN(c4ccccn4)CC3)c12 | -44.2
COc1cccc(-c2nc(CS(=O)(=O)CC(=O)Nc3cc(C)ccc3C)c(C)o2)c1 | 7.02
O=C(CNc1ccccc1)Nc1ccc(F)cc1 | 3.4
C=CCN(CC(=O)NCc1ccc(F)cc1)C(=O)c1csnn1 | -18.2
N#Cc1cc([N+](=O)[O-])ccc1NCCc1ccccn1 | -18.4
Cc1cc(OCC(=O)NCC(O)c2ccccc2)c2c3c(c(=O)oc2c1)CCCC3 (centres unmarked) | 12.1

SMILES | hERG current change (%, negative = inhibition) at 10uM [%]
CCN1CCC(NCCc2ccc(F)cc2)CC1 | -0.893
COc1ccc(NS(=O)(=O)c2cccc(C(=O)N3CCCC3)c2)cc1 | 2.23
CCCOc1ccc(C(=O)NNC(=S)NC(=O)c2ccccc2)cc1 | 23.4
CCn1c(SCC(=O)Nc2ccc(OC)cc2)nnc1-c1ccco1 | -22.3
CCCC[C@@H]1CNC(=S)N1CCCC | 11
CC(=O)Oc1cc2cccc(OC(C)=O)c(=O)c2c(OC(C)=O)c1OC(C)=O | 1.34
COc1ccc(-c2nc3cnccn3c2Nc2ccc3c(c2)OCO3)cc1 | -52.7
COc1ccc(CN2CCCC(CO)(Cc3cccc(Cl)c3)C2)cc1OC (centres unmarked) | -63.2
O=C(NCc1ccc2c(c1)OCO2)C1CCN(Cc2cnn(-c3ccccc3)c2-n2cccc2)CC1 | -49.2
O=C(Cc1ccc(Cl)cc1)Nc1ccccc1N1CCOCC1 | 5.94
O=C(Nc1nnc(SCc2ccc(F)cc2)s1)c1cccnc1Cl | 2.48
CC(C)c1nc(SCc2ccccn2)c2c(=O)n(C)c(=O)n(C)c2n1 | 5.32
Cc1ccc(C)c(NC(=O)CCNS(=O)(=O)c2ccc3[nH]c(=O)oc3c2)c1 | 11.4
CCCn1cc(CN2CCC(Cc3ccccc3)(C(=O)OCC)CC2)c(C)n1 | -60.4
O=C(Nc1nnc(-c2ccncc2)o1)c1ccc2ccccc2c1 | -3.08
NC(=O)c1ccc(NC(=O)CN2CCOCC2)cc1 | 17.9
COC(=O)c1ccc(NC(=O)CCc2nnc3ccc(N4CCC5(CC4)OCCO5)nn23)cc1 | 10.1
Clc1cccc(OCCCN2CCCC2)c1Cl | -55.5
Cl.OC(COC(c1ccc(Cl)cc1)c1ccc(Cl)cc1)CN1CCc2ccccc2C1 (centres unmarked) | -61.6
CN(C)CCNC(=O)CNC(=S)N(CCCN1CCOCC1)Cc1cccs1 | 12.1
